# Test results from publication PMC7862700, “An all-to-all approach to the identification of sequence-specific readers for epigenetic DNA modifications on cytosine”.
# Assays:
# Assay in all cases: DAPPL (digital affinity profiling via proximity ligation, sequencing); 10 mM Tris-HCl pH 7.5, 50 mM NaCl, 1 mM DTT, 4% glycerol, room temperature, 30 min; GST-TFs on glutathione beads, 16-mer random dsDNA library, 0.1% formaldehyde crosslink after washing; high values mean tight binding
# Settings in all cases: protein: recombinant; tags: N-terminal GST; dsDNA, one strand shown
# FLI1 = target: T1, FLI1 (Homo sapiens, UniProt Q01543 1-452)
# T1 sequence: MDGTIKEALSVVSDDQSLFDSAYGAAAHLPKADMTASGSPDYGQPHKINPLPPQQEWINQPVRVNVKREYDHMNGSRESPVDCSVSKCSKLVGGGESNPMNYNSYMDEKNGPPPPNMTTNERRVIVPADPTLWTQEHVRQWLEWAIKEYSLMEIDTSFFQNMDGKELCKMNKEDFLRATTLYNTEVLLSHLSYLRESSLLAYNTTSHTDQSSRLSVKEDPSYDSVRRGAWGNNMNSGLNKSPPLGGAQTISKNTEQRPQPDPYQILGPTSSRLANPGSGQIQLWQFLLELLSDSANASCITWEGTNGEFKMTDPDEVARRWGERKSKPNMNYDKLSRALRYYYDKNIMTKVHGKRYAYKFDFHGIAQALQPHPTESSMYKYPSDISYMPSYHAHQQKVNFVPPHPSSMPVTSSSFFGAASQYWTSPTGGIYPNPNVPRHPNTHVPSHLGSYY
# Procedure, shortened: (§1)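 Each value of binding signal is a hexamer's read frequency for a factor divided by the same hexamer's frequency in the tag-only sample. Barcoded, bead-captured GST fusions of human transcription factors made in yeast were pooled with that sample and incubated with 200 nmole of a random double-stranded 16-mer DNA library in Tris/NaCl/DTT/glycerol buffer at room temperature for 30 min. Washing, 0.1% formaldehyde crosslinking, proximity ligation, PCR and Illumina NextSeq500 sequencing followed.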
# ELK1 = target: T2, ELK1 (Homo sapiens, UniProt P19419 1-428)
# T2 sequence: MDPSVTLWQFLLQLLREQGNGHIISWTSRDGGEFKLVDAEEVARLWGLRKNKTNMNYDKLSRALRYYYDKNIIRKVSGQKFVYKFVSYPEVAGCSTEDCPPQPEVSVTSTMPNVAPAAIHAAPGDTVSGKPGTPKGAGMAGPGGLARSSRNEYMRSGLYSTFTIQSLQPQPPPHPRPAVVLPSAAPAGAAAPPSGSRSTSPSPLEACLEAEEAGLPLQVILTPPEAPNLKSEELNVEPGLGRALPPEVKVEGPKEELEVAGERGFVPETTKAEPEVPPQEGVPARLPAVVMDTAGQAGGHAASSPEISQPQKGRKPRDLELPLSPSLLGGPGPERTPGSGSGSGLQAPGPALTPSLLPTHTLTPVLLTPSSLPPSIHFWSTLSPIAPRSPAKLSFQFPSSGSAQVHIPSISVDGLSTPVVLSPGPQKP
# Procedure, shortened: as §1
# GABPA = target: T3, GABPA (Homo sapiens, UniProt Q06546 1-454)
# T3 sequence: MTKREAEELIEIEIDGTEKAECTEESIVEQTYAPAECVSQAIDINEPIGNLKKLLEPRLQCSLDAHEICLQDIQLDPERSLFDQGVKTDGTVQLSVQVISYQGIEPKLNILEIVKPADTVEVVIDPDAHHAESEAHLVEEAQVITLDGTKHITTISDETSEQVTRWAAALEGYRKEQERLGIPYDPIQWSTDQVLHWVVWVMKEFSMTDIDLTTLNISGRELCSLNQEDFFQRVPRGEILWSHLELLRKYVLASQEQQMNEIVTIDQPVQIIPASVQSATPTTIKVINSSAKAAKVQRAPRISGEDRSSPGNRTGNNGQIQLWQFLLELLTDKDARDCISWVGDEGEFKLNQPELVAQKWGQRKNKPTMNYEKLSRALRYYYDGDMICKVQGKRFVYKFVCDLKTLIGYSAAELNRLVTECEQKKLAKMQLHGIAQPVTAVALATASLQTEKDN
# Procedure, shortened: as §1
# ERG = target: T4, ERG (Homo sapiens, UniProt P11308 1-479)
# T4 sequence: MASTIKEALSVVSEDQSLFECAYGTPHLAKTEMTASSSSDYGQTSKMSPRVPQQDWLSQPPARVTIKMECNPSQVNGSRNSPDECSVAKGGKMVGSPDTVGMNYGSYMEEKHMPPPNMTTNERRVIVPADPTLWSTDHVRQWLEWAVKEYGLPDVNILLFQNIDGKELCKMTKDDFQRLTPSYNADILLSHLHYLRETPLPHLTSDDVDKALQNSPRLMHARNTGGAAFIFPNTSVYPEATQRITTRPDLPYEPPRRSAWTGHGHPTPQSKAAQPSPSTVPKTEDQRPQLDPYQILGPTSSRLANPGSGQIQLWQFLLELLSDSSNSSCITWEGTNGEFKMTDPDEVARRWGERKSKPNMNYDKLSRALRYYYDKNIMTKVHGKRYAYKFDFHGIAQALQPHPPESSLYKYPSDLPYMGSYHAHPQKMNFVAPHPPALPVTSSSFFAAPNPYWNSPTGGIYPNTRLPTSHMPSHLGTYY
# Procedure, shortened: as §1
# ELF1 = ELF1 (Homo sapiens, UniProt P32519 1-619)
# Procedure, shortened: as §1
# EHF = target: T5, EHF (Homo sapiens, UniProt Q9NZC4 1-300)
# T5 sequence: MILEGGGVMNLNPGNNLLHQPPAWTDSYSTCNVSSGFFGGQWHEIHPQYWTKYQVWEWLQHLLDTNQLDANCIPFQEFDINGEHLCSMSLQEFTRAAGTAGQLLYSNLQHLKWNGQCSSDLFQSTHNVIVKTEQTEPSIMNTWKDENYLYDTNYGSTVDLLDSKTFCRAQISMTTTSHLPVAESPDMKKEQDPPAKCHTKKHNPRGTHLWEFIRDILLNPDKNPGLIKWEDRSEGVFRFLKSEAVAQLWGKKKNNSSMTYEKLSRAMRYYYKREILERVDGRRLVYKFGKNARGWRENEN
# Procedure, shortened: as §1
# SPI1 = SPI1 (Homo sapiens, UniProt P17947 1-270)
# Procedure, shortened: as §1
# SPIB = SPIB (Homo sapiens, UniProt Q01892 1-262)
# Procedure, shortened: as §1
# ELK3 = target: T6, ELK3 (Homo sapiens, UniProt P41970 1-407)
# T6 sequence: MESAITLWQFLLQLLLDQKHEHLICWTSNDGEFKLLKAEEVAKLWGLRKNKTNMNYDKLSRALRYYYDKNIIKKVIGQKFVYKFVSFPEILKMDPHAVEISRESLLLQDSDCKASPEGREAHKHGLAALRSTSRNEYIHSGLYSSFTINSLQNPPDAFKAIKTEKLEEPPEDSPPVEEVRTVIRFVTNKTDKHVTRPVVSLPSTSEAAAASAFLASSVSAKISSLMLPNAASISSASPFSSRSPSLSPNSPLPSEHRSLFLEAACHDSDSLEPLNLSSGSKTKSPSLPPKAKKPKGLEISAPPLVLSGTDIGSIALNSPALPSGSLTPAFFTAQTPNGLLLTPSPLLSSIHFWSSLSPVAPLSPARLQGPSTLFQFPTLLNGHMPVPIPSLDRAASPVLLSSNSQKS
# Procedure, shortened: as §1
# ELF1, sequence (P32519 whole entry): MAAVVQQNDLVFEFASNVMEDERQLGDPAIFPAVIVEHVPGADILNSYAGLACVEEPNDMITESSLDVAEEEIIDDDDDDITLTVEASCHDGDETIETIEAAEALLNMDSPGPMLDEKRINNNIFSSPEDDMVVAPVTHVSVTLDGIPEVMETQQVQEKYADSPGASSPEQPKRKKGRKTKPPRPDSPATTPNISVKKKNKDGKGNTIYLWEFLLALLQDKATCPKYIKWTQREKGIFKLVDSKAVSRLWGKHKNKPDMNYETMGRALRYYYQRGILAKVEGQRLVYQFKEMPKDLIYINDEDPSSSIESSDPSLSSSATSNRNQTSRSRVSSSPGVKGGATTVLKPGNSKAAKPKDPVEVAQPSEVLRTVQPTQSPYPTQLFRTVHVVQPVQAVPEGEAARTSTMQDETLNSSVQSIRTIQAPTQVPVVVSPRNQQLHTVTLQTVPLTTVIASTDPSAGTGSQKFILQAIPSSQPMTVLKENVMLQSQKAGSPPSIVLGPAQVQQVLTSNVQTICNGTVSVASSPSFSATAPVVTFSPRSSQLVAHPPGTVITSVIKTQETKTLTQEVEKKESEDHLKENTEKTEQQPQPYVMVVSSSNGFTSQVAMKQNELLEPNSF
# SPIB, sequence (Q01892 whole entry): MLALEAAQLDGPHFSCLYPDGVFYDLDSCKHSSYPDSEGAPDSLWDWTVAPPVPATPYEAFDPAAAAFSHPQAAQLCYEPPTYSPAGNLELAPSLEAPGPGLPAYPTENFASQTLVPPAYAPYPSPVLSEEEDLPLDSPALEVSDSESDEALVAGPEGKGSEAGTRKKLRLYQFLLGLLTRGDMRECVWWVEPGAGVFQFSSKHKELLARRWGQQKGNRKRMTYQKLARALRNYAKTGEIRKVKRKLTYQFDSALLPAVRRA
sequence,measurement,setting,value
AGTATC,binding signal,FLI1,"1.09 fold enrichment (6-mer frequency, TF over GST control)"
same,binding signal,ELK1,"1.13 fold enrichment (6-mer frequency, TF over GST control)"
same,binding signal,GABPA,"1.11 fold enrichment (6-mer frequency, TF over GST control)"
same,binding signal,ERG,"1.08 fold enrichment (6-mer frequency, TF over GST control)"
same,binding signal,ELF1,"1.13 fold enrichment (6-mer frequency, TF over GST control)"
same,binding signal,EHF,"1.19 fold enrichment (6-mer frequency, TF over GST control)"
same,binding signal,SPI1,"1.13 fold enrichment (6-mer frequency, TF over GST control)"
same,binding signal,SPIB,"1.2 fold enrichment (6-mer frequency, TF over GST control)"
same,binding signal,ELK3,"1.17 fold enrichment (6-mer frequency, TF over GST control)"
